From paper PMC4336329 (PLoS ONE, 2015)
Out of some 310,000 compounds screened, about 14,000 (4.5%) showed an effect of 50% or more. The effect is printed as a negative number. Only a selection was taken, and strong results are over-represented in it overall.

molecular target: human ether-à-go-go-related gene (hERG) potassium channel (human, UniProt Q12809); test: primary screen, population patch clamp on CHO cells stably expressing hERG; higher = less effect of the substance
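Also: peak tail current of the secondary pulse compared with the same well before compound.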

human ether-à-go-go-related gene (hERG) potassium channel, sequence (Q12809 whole entry, looked up): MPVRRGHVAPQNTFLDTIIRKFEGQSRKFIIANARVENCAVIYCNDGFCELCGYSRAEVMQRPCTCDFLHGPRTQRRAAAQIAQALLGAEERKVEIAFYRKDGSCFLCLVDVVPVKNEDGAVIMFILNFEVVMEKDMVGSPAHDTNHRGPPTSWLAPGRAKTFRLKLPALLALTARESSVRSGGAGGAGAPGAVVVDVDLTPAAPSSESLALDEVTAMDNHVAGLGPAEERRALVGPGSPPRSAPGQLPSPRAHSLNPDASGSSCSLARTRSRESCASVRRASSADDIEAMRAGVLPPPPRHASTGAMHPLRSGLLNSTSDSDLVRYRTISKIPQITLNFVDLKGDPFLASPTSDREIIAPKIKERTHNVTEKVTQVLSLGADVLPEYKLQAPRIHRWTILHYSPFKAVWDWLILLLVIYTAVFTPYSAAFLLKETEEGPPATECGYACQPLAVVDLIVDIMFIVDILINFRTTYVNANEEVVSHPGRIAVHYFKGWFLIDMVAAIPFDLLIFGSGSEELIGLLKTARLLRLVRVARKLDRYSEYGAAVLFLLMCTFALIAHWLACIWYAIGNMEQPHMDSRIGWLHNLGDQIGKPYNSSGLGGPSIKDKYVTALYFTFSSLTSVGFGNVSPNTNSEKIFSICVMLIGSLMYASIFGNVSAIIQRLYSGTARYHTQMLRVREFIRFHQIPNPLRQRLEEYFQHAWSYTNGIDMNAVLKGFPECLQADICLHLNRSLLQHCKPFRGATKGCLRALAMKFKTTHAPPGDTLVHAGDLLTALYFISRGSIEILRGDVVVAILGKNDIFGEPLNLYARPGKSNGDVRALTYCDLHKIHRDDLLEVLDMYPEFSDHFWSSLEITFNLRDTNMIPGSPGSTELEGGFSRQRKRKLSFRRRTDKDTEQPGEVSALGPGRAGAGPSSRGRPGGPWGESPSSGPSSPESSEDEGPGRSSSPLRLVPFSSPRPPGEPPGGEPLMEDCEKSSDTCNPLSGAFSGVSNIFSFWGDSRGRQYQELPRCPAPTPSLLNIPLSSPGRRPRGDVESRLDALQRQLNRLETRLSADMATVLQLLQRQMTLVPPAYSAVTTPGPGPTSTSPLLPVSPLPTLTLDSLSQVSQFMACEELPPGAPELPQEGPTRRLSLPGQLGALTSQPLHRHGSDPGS

| Structure (SMILES) | hERG current change (%, negative = inhibition) at 10uM |
| --- | --- |
| CC1CCN(CC#CCOc2ccc(Cl)cc2)CC1.O=C(O)C(=O)O | -5.81% |
| COc1ccc(N2CCN(c3nc4cc(C)ccc4cc3C=O)CC2)cc1 | 16.6% |
| COc1cc2c(c(OC)c1OC)-c1c(cc3c(c1OC)OCO3)C[C@H](C)[C@@](C)(O)C2 | 28.4% |
| O=C(c1ccco1)N1CCN(c2ncnc3scc(-c4ccc(F)cc4)c23)CC1 | -70.2% |
| Cc1ccc2c(c1)c1c(n2C)C(=O)CCC1 | 11.8% |
| Oc1ccc(N=Nc2n[nH]c(-c3ccccc3)n2)cc1 | 9.94% |
| O=C(Nc1ccccc1)C1=C[C@H](c2coc3ccccc3c2=O)C[C@H](OCCCCO)O1 | -70.3% |
| CCCn1c2ccccc2c2cn[nH]c(=O)c21 | 12% |
| COc1ccc(S(=O)(=O)NCc2ccccn2)c(C)c1C | 0.26% |
| CC1CCN(CCOc2ccc(OCc3ccccc3)cc2)CC1.O=C(O)C(=O)O | -70.9% |
| COc1ccc(NC(=O)c2cc(S(=O)(=O)Nc3ccc(OC)cc3)cs2)cc1 | -3.01% |
| CN(C)C1=NCCN1CCCC1CCCC1 | -51% |
| Cc1ccc(C(=O)NCC(c2ccco2)N2CCc3ccccc32)cc1C (stereo not shown) | -60.1% |
| Nc1cc(C(=O)N2CCCC2)cc(C(=O)N2CCCC2)c1 | 11.9% |
| CC(=O)C12CCCCC1CC1C3CC(C)C4(O)CC(=O)CCC4(C)C3CCC12C (stereo not shown) | 21.8% |
| CC(=O)c1ccc(NC(=O)c2cnn3c(C(F)F)cc(C4CC4)nc23)cc1 | 11.1% |
| COc1ccc(NC(=O)CN2CCN(C(=O)N3CCOCC3)CC2)cc1 | -14.2% |
| O=C(CCCN1C(=O)c2ccccc2C1=O)N1CCC(c2ccccc2)C1 (stereo not shown) | -58.6% |
| O=C(/C=C/c1ccccc1)OCc1cnc(Cl)s1 | -6.4% |
| C=CCn1c(NC(=O)c2ccc(Br)o2)c(C(=O)OCC)sc1=S | 37% |
| Cc1ccc(-n2cc(CN3CCC(CO)(Cc4ccccc4)CC3)cn2)cc1 | -65.1% |
| COc1ccc(CN(C)CC(=O)Nc2cccc3ccccc23)cc1F | -13.4% |
| CCn1nc(C(=O)N2CCc3ccccc3C2)c2ccccc2c1=O | -13.6% |
| CCOc1ccc(S(=O)(=O)N2CCOCC2)cc1NC(=O)CN1C(=O)NC(C)(c2ccccc2)C1=O (stereo not shown) | -52.6% |

| Structure (SMILES) | hERG current change (%, negative = inhibition) at 10uM |
| --- | --- |
| O=C(N/C(=C\c1ccc(Cl)cc1)C(=O)N1CCOCC1)c1ccc([N+](=O)[O-])cc1 | -83% |
| COc1cc2[nH]c3c(N4CCN(c5ccccn5)CC4)ncnc3c2cc1OC | 13.1% |
| CCCCC(=O)N1CCN(c2nc3ccc(Br)cc3s2)CC1 | -69.4% |
| CC(C)NCC(O)c1ccc(C2CCCC2)cc1.O=C(O)/C=C\C(=O)O (stereo not shown) | -15.5% |
| S=C(NCc1ccccc1)N1CCCCC1 | -1.03% |
| CCS(=O)(=O)N1CCN(c2ccnc3cc(Cl)ccc23)CC1 | -73.2% |
| CCCc1ccc(OCc2ccc(C(=O)N3CCN(c4ccccn4)CC3)o2)c(OC)c1 | -56.5% |
| CC(C)CCOC(=O)C[N+](C)(C)CCOC1CC2CCC1(C)C2(C)C.[Cl-] (stereo not shown) | -16.3% |
| O=C(CN1N=C(c2ccc(Cl)cc2)CCC1=O)NCc1cccnc1 | -26.4% |
| O=C(COc1ccccc1Cl)NCCNC(=O)c1cccnc1 | -3.71% |
| Cc1cccc(NC(=O)CSc2ccc3nnc(-c4cccnc4)n3n2)c1 | -30.1% |
| Cc1cccc(N2CCN(C(=O)C3CCCN(S(=O)(=O)c4c(C)noc4C)C3)CC2)c1C (stereo not shown) | -22.3% |
| O=c1[nH]c(CN2CCc3ccccc3C2)nc2ccccc12 | 5.47% |
| Cc1ccc(C(=O)NC(=S)Nc2ccc(N3CCOCC3)cc2)cc1C | -7.53% |
| Cc1c(NS(=O)(=O)c2ccc(C(=O)NCc3ccc(F)cc3)cc2)c(=O)n(-c2ccccc2)n1C | -15% |
| CC(=O)NCCC(=O)N1CCc2c([nH]c3ccccc23)C1c1cccc(Cl)c1 (stereo not shown) | -24.2% |
| CCOC(=O)C1(CC2CCCCO2)CCN(Cc2cc3ccccc3[nH]2)CC1 (stereo not shown) | -46.1% |
| COC(=O)c1ccc(/C=C(/NC(=O)c2ccccc2)C(=O)N2CCOCC2)cc1 | -9.15% |
| O=C(NCCCO)C(=O)NCC1OCCCN1S(=O)(=O)c1cccs1 (stereo not shown) | -10.6% |
| Cc1cc(NC(=O)Nc2ccc(Cl)c(Cl)c2)n(-c2ccccc2)n1 | 13.9% |
| CCOC(=O)N1CCC(NC(=O)CCC(=O)c2ccccc2)CC1 | 10.8% |
| COCCSc1ccccc1C(=O)NCc1cccnc1 | 18.7% |
| Cc1ccc(S(=O)(=O)Nc2c(C)n(C)n(-c3ccccc3)c2=O)cc1C(=O)OC(C)C(=O)N(C)c1ccccc1 (stereo not shown) | -10.5% |
| Cc1[nH][nH]c(=O)c1C=Nc1ccc(C(F)(F)F)cc1 | 17.4% |

| Structure (SMILES) | hERG current change (%, negative = inhibition) at 10uM |
| --- | --- |
| O=C(COC(=O)c1ccccc1[N+](=O)[O-])NNC(=O)c1cccs1 | -15.7% |
| Cc1ccc(Sc2ccc(C(=O)N3CCOCC3)cc2[N+](=O)[O-])cc1 | -32.3% |
| Cc1cccc(-c2nnc(SCc3nc4ccccc4[nH]3)n2Cc2ccco2)c1 | -48.8% |
| Cc1cccn2c(=O)c(/C=C(\C#N)C(=O)NCc3ccco3)c(N3CCCCC3)nc12 | -37.8% |
| COc1ccc(Cc2noc(CN3CCN(Cc4csc(C)n4)CC3)n2)cc1OC | 18.2% |
| O=C(CSc1nncn1-c1cccnc1)Nc1cccc([N+](=O)[O-])c1 | 4.83% |
| CCOc1cc(C(=O)OCC(=O)Nc2ccc(SC(F)F)cc2)cc(OCC)c1OCC | 4.57% |
| C=C(Cl)COc1ccc2c(CCCC)cc(=O)oc2c1 | -24.9% |
| COCC(C)n1c(C)cc(C(=O)CN2C(=O)NC3(CCCCC3C)C2=O)c1C (stereo not shown) | -8.29% |
| COC(=O)CCN(C(=O)c1cc(OC)c(OC)c(OC)c1)c1ccccn1 | 6.81% |
| CCCOc1ccc(Cn2c(O)cc(=O)[nH]c2=O)cc1 | 14.1% |
| Cc1cc(C)c2cccc(N)c2n1 | 20.7% |
| Cc1ccccc1OCC(=O)Nc1cccc(S(=O)(=O)NC2=NCCCCC2)c1 | -7.89% |
| O=C(Nc1nc2ccccc2n1CCN1CCCCC1)c1ccc(Cl)cc1 | -13.2% |
| COc1ccc(CNC(=O)CCc2ccc(S(=O)(=O)N3CCCCCC3)cc2)cc1 | -54.9% |
| COc1ccc(-n2c(CNc3ccc(C)cc3)nnc2SCC(=O)Nc2nc(-c3ccccc3)cs2)cc1 | -23.1% |
| Cc1cc(C)c(S(=O)(=O)Nc2cccc(C(=O)O)c2)cc1S(=O)(=O)Nc1cccc(C(=O)O)c1 | 18.2% |
| Cc1ccsc1CN(C)C(=O)C1CCC(=O)N(CCc2cccc(F)c2)C1 (stereo not shown) | -35.9% |
| COc1cc(C(=O)N2CCN(C3CCC(C)CC3)CC2)cc(OC)c1OC.O=C(O)C(=O)O (stereo not shown) | 8.29% |
| O=C(Nc1ccccc1)Nc1ccc2c(c1)CCC2 | 29.8% |
| O=C(Cc1ccc(S(=O)(=O)N2CCOCC2)s1)N1CCN(c2cccc(C(F)(F)F)c2)CC1 | -31.7% |
| Cc1ccccc1NS(=O)(=O)c1cc(C(=O)NCc2ccco2)ccc1C | -20.3% |
| COc1cccc(C2C(C#N)=C(N)Oc3cc(C)n(Cc4ccccn4)c(=O)c32)c1OC (stereo not shown) | 3.7% |
| C=CCc1cc(Cl)ccc1OCCOCCN(C)C.O=C(O)C(=O)O | -51.5% |

| Structure (SMILES) | hERG current change (%, negative = inhibition) at 10uM |
| --- | --- |
| COc1ccc(CSC2=NCCN2)cc1Br | 1.43% |
| CN1N=C(C(=O)N2CCc3c([nH]c4ccccc34)C2c2c(F)cccc2Cl)CCC1=O (stereo not shown) | -97.3% |
| Cc1cccc(N(CC(=O)N/N=C/c2ccccc2C(=O)O)S(C)(=O)=O)c1C | -28.9% |
| O=C(CSc1nc2c(sc3ccccc32)c(=O)n1CCc1ccccc1)NCc1ccco1 | -8.32% |
| Cc1noc(NS(=O)(=O)c2ccc(N/C=C/C(=O)c3ccncc3)cc2)c1C | -13% |
| CCOC(=O)C1CCCN(C(=O)/C=C/c2ccc([N+](=O)[O-])cc2)C1 (stereo not shown) | -64.8% |
| CCn1c(=O)c(C(=O)Nc2ccccc2F)c(O)c2ccccc21 | 17.2% |
| CCCCCCCCCCOC(=O)Cn1c(COc2ccc(Cl)cc2)[n+](C)c2ccccc21.[Cl-] | -76.2% |
| Cc1ccc(C)c(N2CCN(CCCc3ccccc3)CC2)c1 | -59.9% |
| Cc1ccc(N2N=C(C(=O)O)CCC2=O)cc1Cl | -45.2% |
| O=C(CSCc1cccc(CSCC(=O)Nc2ccc3ccccc3c2)n1)Nc1ccc2ccccc2c1 | 9.54% |
| COc1ccccc1N1CCN(CCN(C(=O)c2ccc(F)cc2)c2ccccn2)CC1.Cl | -78.8% |
| c1ccc(CCn2c(SCc3ccccc3)nnc2-c2ccncc2)cc1 | -41.4% |
| COCCCn1c(SCC(=O)Nc2oc(C)c3c(C)n[nH]c(=O)c23)nc2sc3c(c2c1=O)CCC3 | -49.7% |
| Cc1ccc(S(=O)(=O)N2CCN(C(=O)c3ccccn3)CC2)c(C)c1 | 20.1% |
| O=C(Nc1ccc2c(c1)OCO2)c1cc(-c2ccc(O)cc2)on1 | 22.4% |
| O=[N+]([O-])c1ccc(Cc2ccccn2)cc1 | -15.7% |
| CNc1ccccc1C(C)(C)c1cc(C)[nH]n1 | 22.6% |
| CC(C)(C)c1ccccc1NC(=O)c1ccc2c(c1)SC1=NS(=O)(=O)CCN12 | 6.51% |
| O=C(NCC1CC1)c1ccccc1Cl | 11.6% |
| Cc1cccc(NC(=O)Cc2c(F)cccc2Cl)n1 | 5.01% |
| CC(=O)Nc1ccc(NS(=O)(=O)c2cc(Cl)ccc2Cl)cc1 | -14.8% |
